Measured values from paper PMC8222333, “AsCas12a ultra nuclease facilitates the rapid generation of therapeutic cell medicines”.

B1: GGCT (dsDNA)
DNA 1: GCTATCTAGTGCTCAGTACGCACTGGGCTAGGAAACTTCTGGCAGGACCAGGTCATGAGATCGGAAGAGCACACGTCTGAACTCCAGTCA
DNA 2: TGACTGGAGTTCAGACGTGTGCTCTTCCGATCTCATGACCTGGTCCTGCCAGAAGTTTCCTAGCCCAGTGCGTACTGAGCACTAGATAGC
RNA: AAUUUCUACUCUUGUAGAUAGGAAACUUCUGGCAGGACC
B2: GTCC (dsDNA)
DNA 1: GCTATCTAGTGCTCAGTACGCACTGGTCCAGGAAACTTCTGGCAGGACCAGGTCATGAGATCGGAAGAGCACACGTCTGAACTCCAGTCA
DNA 2: TGACTGGAGTTCAGACGTGTGCTCTTCCGATCTCATGACCTGGTCCTGCCAGAAGTTTCCTGGACCAGTGCGTACTGAGCACTAGATAGC
RNA: AAUUUCUACUCUUGUAGAUAGGAAACUUCUGGCAGGACC
B3: GTCG (dsDNA)
DNA 1: GCTATCTAGTGCTCAGTACGCACTGGTCGAGGAAACTTCTGGCAGGACCAGGTCATGAGATCGGAAGAGCACACGTCTGAACTCCAGTCA
DNA 2: TGACTGGAGTTCAGACGTGTGCTCTTCCGATCTCATGACCTGGTCCTGCCAGAAGTTTCCTCGACCAGTGCGTACTGAGCACTAGATAGC
RNA: AAUUUCUACUCUUGUAGAUAGGAAACUUCUGGCAGGACC
B4: GTGG (dsDNA)
DNA 1: GCTATCTAGTGCTCAGTACGCACTGGTGGAGGAAACTTCTGGCAGGACCAGGTCATGAGATCGGAAGAGCACACGTCTGAACTCCAGTCA
DNA 2: TGACTGGAGTTCAGACGTGTGCTCTTCCGATCTCATGACCTGGTCCTGCCAGAAGTTTCCTCCACCAGTGCGTACTGAGCACTAGATAGC
RNA: AAUUUCUACUCUUGUAGAUAGGAAACUUCUGGCAGGACC
B5: TACC (dsDNA)
DNA 1: GCTATCTAGTGCTCAGTACGCACTGTACCAGGAAACTTCTGGCAGGACCAGGTCATGAGATCGGAAGAGCACACGTCTGAACTCCAGTCA
DNA 2: TGACTGGAGTTCAGACGTGTGCTCTTCCGATCTCATGACCTGGTCCTGCCAGAAGTTTCCTGGTACAGTGCGTACTGAGCACTAGATAGC
RNA: AAUUUCUACUCUUGUAGAUAGGAAACUUCUGGCAGGACC
B6: TACA (dsDNA)
DNA 1: GCTATCTAGTGCTCAGTACGCACTGTACAAGGAAACTTCTGGCAGGACCAGGTCATGAGATCGGAAGAGCACACGTCTGAACTCCAGTCA
DNA 2: TGACTGGAGTTCAGACGTGTGCTCTTCCGATCTCATGACCTGGTCCTGCCAGAAGTTTCCTTGTACAGTGCGTACTGAGCACTAGATAGC
RNA: AAUUUCUACUCUUGUAGAUAGGAAACUUCUGGCAGGACC
B7: TAAG (dsDNA)
DNA 1: GCTATCTAGTGCTCAGTACGCACTGTAAGAGGAAACTTCTGGCAGGACCAGGTCATGAGATCGGAAGAGCACACGTCTGAACTCCAGTCA
DNA 2: TGACTGGAGTTCAGACGTGTGCTCTTCCGATCTCATGACCTGGTCCTGCCAGAAGTTTCCTCTTACAGTGCGTACTGAGCACTAGATAGC
RNA: AAUUUCUACUCUUGUAGAUAGGAAACUUCUGGCAGGACC
B8: TAGC (dsDNA)
DNA 1: GCTATCTAGTGCTCAGTACGCACTGTAGCAGGAAACTTCTGGCAGGACCAGGTCATGAGATCGGAAGAGCACACGTCTGAACTCCAGTCA
DNA 2: TGACTGGAGTTCAGACGTGTGCTCTTCCGATCTCATGACCTGGTCCTGCCAGAAGTTTCCTGCTACAGTGCGTACTGAGCACTAGATAGC
RNA: AAUUUCUACUCUUGUAGAUAGGAAACUUCUGGCAGGACC
B9: TAAT (dsDNA)
DNA 1: GCTATCTAGTGCTCAGTACGCACTGTAATAGGAAACTTCTGGCAGGACCAGGTCATGAGATCGGAAGAGCACACGTCTGAACTCCAGTCA
DNA 2: TGACTGGAGTTCAGACGTGTGCTCTTCCGATCTCATGACCTGGTCCTGCCAGAAGTTTCCTATTACAGTGCGTACTGAGCACTAGATAGC
RNA: AAUUUCUACUCUUGUAGAUAGGAAACUUCUGGCAGGACC
B10: TAAC (dsDNA)
DNA 1: GCTATCTAGTGCTCAGTACGCACTGTAACAGGAAACTTCTGGCAGGACCAGGTCATGAGATCGGAAGAGCACACGTCTGAACTCCAGTCA
DNA 2: TGACTGGAGTTCAGACGTGTGCTCTTCCGATCTCATGACCTGGTCCTGCCAGAAGTTTCCTGTTACAGTGCGTACTGAGCACTAGATAGC
RNA: AAUUUCUACUCUUGUAGAUAGGAAACUUCUGGCAGGACC
B11: TACG (dsDNA)
DNA 1: GCTATCTAGTGCTCAGTACGCACTGTACGAGGAAACTTCTGGCAGGACCAGGTCATGAGATCGGAAGAGCACACGTCTGAACTCCAGTCA
DNA 2: TGACTGGAGTTCAGACGTGTGCTCTTCCGATCTCATGACCTGGTCCTGCCAGAAGTTTCCTCGTACAGTGCGTACTGAGCACTAGATAGC
RNA: AAUUUCUACUCUUGUAGAUAGGAAACUUCUGGCAGGACC
B12: TAGT (dsDNA)
DNA 1: GCTATCTAGTGCTCAGTACGCACTGTAGTAGGAAACTTCTGGCAGGACCAGGTCATGAGATCGGAAGAGCACACGTCTGAACTCCAGTCA
DNA 2: TGACTGGAGTTCAGACGTGTGCTCTTCCGATCTCATGACCTGGTCCTGCCAGAAGTTTCCTACTACAGTGCGTACTGAGCACTAGATAGC
RNA: AAUUUCUACUCUUGUAGAUAGGAAACUUCUGGCAGGACC
B13: TAGG (dsDNA)
DNA 1: GCTATCTAGTGCTCAGTACGCACTGTAGGAGGAAACTTCTGGCAGGACCAGGTCATGAGATCGGAAGAGCACACGTCTGAACTCCAGTCA
DNA 2: TGACTGGAGTTCAGACGTGTGCTCTTCCGATCTCATGACCTGGTCCTGCCAGAAGTTTCCTCCTACAGTGCGTACTGAGCACTAGATAGC
RNA: AAUUUCUACUCUUGUAGAUAGGAAACUUCUGGCAGGACC
B14: GTAG (dsDNA)
DNA 1: GCTATCTAGTGCTCAGTACGCACTGGTAGAGGAAACTTCTGGCAGGACCAGGTCATGAGATCGGAAGAGCACACGTCTGAACTCCAGTCA
DNA 2: TGACTGGAGTTCAGACGTGTGCTCTTCCGATCTCATGACCTGGTCCTGCCAGAAGTTTCCTCTACCAGTGCGTACTGAGCACTAGATAGC
RNA: AAUUUCUACUCUUGUAGAUAGGAAACUUCUGGCAGGACC
B15: GGTG (dsDNA)
DNA 1: GCTATCTAGTGCTCAGTACGCACTGGGTGAGGAAACTTCTGGCAGGACCAGGTCATGAGATCGGAAGAGCACACGTCTGAACTCCAGTCA
DNA 2: TGACTGGAGTTCAGACGTGTGCTCTTCCGATCTCATGACCTGGTCCTGCCAGAAGTTTCCTCACCCAGTGCGTACTGAGCACTAGATAGC
RNA: AAUUUCUACUCUUGUAGAUAGGAAACUUCUGGCAGGACC
B16: GGGT (dsDNA)
DNA 1: GCTATCTAGTGCTCAGTACGCACTGGGGTAGGAAACTTCTGGCAGGACCAGGTCATGAGATCGGAAGAGCACACGTCTGAACTCCAGTCA
DNA 2: TGACTGGAGTTCAGACGTGTGCTCTTCCGATCTCATGACCTGGTCCTGCCAGAAGTTTCCTACCCCAGTGCGTACTGAGCACTAGATAGC
RNA: AAUUUCUACUCUUGUAGAUAGGAAACUUCUGGCAGGACC
B17: GGGC (dsDNA)
DNA 1: GCTATCTAGTGCTCAGTACGCACTGGGGCAGGAAACTTCTGGCAGGACCAGGTCATGAGATCGGAAGAGCACACGTCTGAACTCCAGTCA
DNA 2: TGACTGGAGTTCAGACGTGTGCTCTTCCGATCTCATGACCTGGTCCTGCCAGAAGTTTCCTGCCCCAGTGCGTACTGAGCACTAGATAGC
RNA: AAUUUCUACUCUUGUAGAUAGGAAACUUCUGGCAGGACC
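Also: relative affinity from the bound to unbound sequence frequency ratio in Spec-seq.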

The binders below were run against dAsCas12a S542R (Acidaminococcus sp., UniProt U2UMQ6 1-1307, S542R;D908A;E993A;D1235A) (assay: Spec-seq (native PAGE EMSA with sequencing of bound and unbound); 25 mM Tris-HCl pH 7.4, 150 mM KCl, 5 mM MgCl2, 10% glycerol, 1 mM DTT, 40 ng/uL salmon sperm DNA; 400 nM Cas12a, 480 nM crRNA, 50 nM library, 37 C 1 h; native PAGE at room temperature; high values mean tight binding). Conditions: protein: recombinant.
With B1 the binding signal was -8.78 lnKA. For B2, the binding signal was -5.08 lnKA. Work on B3 yielded a binding signal of -6.96 lnKA. Work on B4 yielded a binding signal of -8.13 lnKA. For B5, the binding signal was -7.06 lnKA. B6 showed a binding signal of -7.41 lnKA. With B7 the binding signal was -8.68 lnKA. For B8, the binding signal was -8.4 lnKA. With B9 the binding signal was -8.37 lnKA. For B10, the binding signal was -8.34 lnKA. With B11 the binding signal was -7.71 lnKA. B12 was tested, and the binding signal was -8.48 lnKA. With B13 the binding signal was -8.66 lnKA. For B14, the binding signal was -8.28 lnKA. Binder B15 has a binding signal of -8.15 lnKA. With B16 the binding signal was -8.85 lnKA. Work on B17 yielded a binding signal of -8.77 lnKA.

What follows are binders tested against d-enCas12a (Acidaminococcus sp., UniProt U2UMQ6 1-1307, E174R;S542R;K548R;D908A;E993A;D1235A) in the same assay as above. Conditions: protein: recombinant.
With B1 the binding signal was -5.68 lnKA. Work on B2 yielded a binding signal of -1.42 lnKA. B3 was tested, and the binding signal was -4.39 lnKA. With B4 the binding signal was -5.91 lnKA. For B5, the binding signal was -1.02 lnKA. With B6 the binding signal was -1.33 lnKA. B7 was tested, and the binding signal was -5.56 lnKA. With B8 the binding signal was -5.51 lnKA. B9 gave a binding signal of -5.67 lnKA. B10 gave a binding signal of -4.66 lnKA. Binder B11 has a binding signal of -3.12 lnKA. Work on B12 yielded a binding signal of -5.67 lnKA. B13 gave a binding signal of -5.6 lnKA. In the case of B14, the binding signal is reported as -5.83 lnKA. B15 gave a binding signal of -4.86 lnKA. For B16, the binding signal was -5.77 lnKA. With B17 the binding signal was -5.93 lnKA.

Each binder was assayed against d-enCas12a-Ultra (Acidaminococcus sp., UniProt U2UMQ6 1-1307, E174R;S542R;K548R;M537R;F870L;D908A;E993A;D1235A) in the same assay as above. Conditions: protein: recombinant.
B1 gave a binding signal of -2.87 lnKA. B2 was tested, and the binding signal was -0.355 lnKA. B3 was tested, and the binding signal was -1.21 lnKA. B4 gave a binding signal of -3.47 lnKA. In the case of B5, the binding signal is reported as -0.362 lnKA. In the case of B6, the binding signal is reported as -0.355 lnKA. B7 was tested, and the binding signal was -3.25 lnKA. Binder B8 has a binding signal of -3.07 lnKA. Work on B9 yielded a binding signal of -3.27 lnKA. With B10 the binding signal was -2.03 lnKA. B11 was tested, and the binding signal was -0.852 lnKA. Work on B12 yielded a binding signal of -3.31 lnKA. B13 gave a binding signal of -3.37 lnKA. B14 showed a binding signal of -3.32 lnKA. Work on B15 yielded a binding signal of -1.95 lnKA. For B16, the binding signal was -3.46 lnKA. Work on B17 yielded a binding signal of -3.41 lnKA.
